Compound activity from PubChem BioAssay.
Rows were chosen to be rich in hits. Some 5.7% of all compounds tested hit in one or more screens of this group.
KB-V1 cytotox: qHTS assay for MDR1-selective chemotherapeutics: Primary screen using the drug-selected MDR subline cells KB-V1; Potency, µM (highest dose often 46.1 µM), actives largely listed as cytotoxic; hit rate 3.4% among 400,000; KB-V1 MDR cells viability, CellTiter-Glo, 72 h; AID 1347076, 2019; note: nearly all actives have a fitted effect of over 60% in size
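Compound-treated KB-V1 multidrug-resistant cells, 72 h, 37 degrees C; viability by CellTiter-Glo. Fitted qHTS curves give the values.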
HT1080 IDH1KD tx: qHTS for induction of synthetic lethality in tumor cells producing 2HG: qHTS for the HT-1080-IDH1KD cell line | hit rate 2% among 360,000 | HT-1080 IDH1 knockdown viability, ATP luminescence, 48 h | Potency, µM (doses to about 46.1 µM), for the others: top-dose activity, negative = toxicity, usual class: cytotoxic | AID 686971, 2013;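 note: 0% = DMSO wells and -100% = cell-free medium wells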
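Knockdown cells (IDH1KD HT-1080) received compounds 2 h after plating at 750 cells/well and were kept 48 h at 37 °C in 5% FBS RPMI. A CellTiter-Glo luminescence read gave % activity for curve fitting.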
HT1080NT lethal: qHTS for induction of synthetic lethality in tumor cells producing 2HG: qHTS for the HT-1080-NT fibrosarcoma cell line. HT-1080-NT fibrosarcoma viability, CellTiter-Glo ATP luminescence, 48 h. Potency, µM (doses to about 46.1 µM), for the others: at the highest dose activity, negative = less viability, hits mostly cytotoxic. hit rate 1.6% among 360,000. AID 686970, 2013;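 note: NT is the 2HG producing partner of a matched IDH1 knockdown line; 0% = DMSO-treated cells and -100% = media-only wells without cells; nearly all actives have a fitted effect of over 55% in size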
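750 cells/well, RPMI + 5% FBS; 2 h settle, compound pin-transfer, 48 h at 37 degrees C. CellTiter-Glo 10 min RT, luminescence. Normalized to DMSO and media-only wells.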
KB-3-1 tox: qHTS assay for MDR1-selective chemotherapeutics: Primary screen using the parental adenocarcinoma cell KB-3-1 | KB-3-1 viability, CellTiter-Glo ATP luminescence, 72 h | Potency, µM (doses to about 46.1 µM), hits mostly cytotoxic | hit rate 1.4% among 400,000 | AID 1347075, 2019; note: nearly all actives have a fitted effect of over 60% in size
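Screening of KB-3-1 cells (DMEM, 10% FBS, phenol-red free) ran from lowest to highest compound concentration; after 72 h at 37 °C viability was read luminescently and curves fitted.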
An asterisk follows results filed as active; i = inactive; ? = inconclusive; . = no result given; ! = repeats disagree; [ ] = remark or other dose. Calls come from the whole dose curve; as a rule, active = well fitted curve in the direction sought with a large enough effect; inconclusive = small, poorly fitted or top-dose-only effect, or another doubt; inactive = no such curve, though single readings can be large; an effect the other way counts as inactive or inconclusive. Unless noted, % is set by controls: 0 for no effect and ±100 for the full control effect; potency is the fitted concentration of half-maximal effect.

SMILES	KB-V1 cytotox	HT1080 IDH1KD tx	HT1080NT lethal	KB-3-1 tox
O=C(CNC(=O)c1ccccc1)N/N=C/c1cc(Br)ccc1O	?	16µM*	?	?
COc1cccc(CN2CCC2(C)C(=O)Nc2cccc3cccnc23)c1F (stereo unspecified)	7.3µM*	13µM*	23µM*	7.3µM*
CCOc1ccc(C(=O)NCC(=O)N2CC=C(c3ccccc3)CC2)cc1OCC	i	5%	-3%	i
CN(C)CCCN(C(=O)c1ccc(S(=O)(=O)N2CCCC2)cc1)c1nc2ccc(Br)cc2s1	i	23µM*	21µM*	?
O=C(Cc1ccccc1)N(Cc1cccnc1)c1nc2c(F)cc(F)cc2s1	?	.	.	i
O=C(CSc1oc(-c2ccco2)nc1S(=O)(=O)c1ccc(Br)cc1)c1ccc(Cl)cc1	i	.	.	i
Clc1ccc(CN2CCC(CNc3ncnc4onc(-c5ccc(Cl)cc5)c34)CC2)cc1	i	.	.	i
CC(=O)Nc1ccc(-c2cc(NC(C)=O)n(-c3ccccc3)n2)cc1	?	9%	2%	i
CC1CCCC(C)N1CC(O)COC1CCC(C(C)(C)C)CC1 (stereo unspecified)	i	-28%	-17%	i
Cc1ccccc1CS(=O)(=O)c1nnc([C@H](Cc2ccccc2)NC(=O)OC(C)(C)C)o1	?	1.8µM*	5µM*	i
O=C(Nc1ccc(S(=O)(=O)N2CCOCC2)cc1)c1ccco1	i	15%	11%	i
COc1ccc(COc2cccnc2N)cc1	i	-4%	0%	i
O=C(/C=C/c1ccc(O)c([N+](=O)[O-])c1)c1ccc2ccccc2c1	i	?	-14%	i
CC(=O)c1cccc(NC(=O)c2cc(-c3ccncc3)nc3ccccc23)c1	?	-23%	-5%[9.24 µM]	i
Cc1ccc(NC(=S)Nc2ccc(C(C)C)cc2)cc1S(=O)(=O)N1CCCCCC1	15µM*	21µM*	?	i
COc1cccc(/C(O)=C/c2nc3ccc(C(=O)NCCc4ccc(Cl)cc4)cc3[nH]c2=O)c1	?	?	18µM*	21µM*
O=C(C[n+]1cc(-c2ccccc2)n2c1CCC2)Nc1nc(-c2ccc(F)cc2)cs1	i	-7%	-10%	21µM*
COc1ccc(/C=N\NC(=O)c2cc3c(ccc4ccccc43)o2)cc1O	i	4.6µM*	?	?
C[S+](C)CC(=O)c1ccc2ccccc2c1	?	.	.	i
OCCCNc1cc(-c2ccnc(Nc3cccc(Cl)c3)n2)ccn1	0.13µM*	?	-45%	?
COc1ccc(Nc2nc(-c3cccs3)nc3ccccc23)cc1	18µM*	?	?	?
CCC(C)n1c(SCc2ccc([N+](=O)[O-])cc2)nc2ccsc2c1=O (stereo unspecified)	?	-11%	-14%	?
O=C1CN(C(=O)c2ccccc2)c2ccccc2N1	i	5%	6%	i
Cc1ccc(NC(=O)Cc2ccc(-n3c(C)nc4cccnc43)cc2)cc1C	i	.	.	i
COc1ccc2c(c1)c(C(O)CN1CCN(Cc3ccc4c(c3)OCO4)CC1)c(C)n2C (stereo unspecified)	i	-29%	-27%	?
SMILES	KB-V1 cytotox	HT1080 IDH1KD tx	HT1080NT lethal	KB-3-1 tox
N#Cc1ccc(CN2CCN(CC(=O)NCCc3ccc(Cl)cc3Cl)CC2)cc1	18µM*	?	?	i
Cc1cc(C)c2c(CC(=O)Nc3nnc(C(C)C)s3)coc2c1	i	.	.	i
CN(C)c1ccc(/C=N/NC(=O)c2cc(-c3ccc4c(c3)OCO4)n[nH]2)cc1	?	?	5.8µM*	?
COCc1cc(CN2CCN(C)CC2)c(O)c2ncccc12	3.7µM*	?	?	?
CCCCCCCCCn1c2c(c(=N)c3c1CCC3)CCC2	i	?	1.5µM*	1µM*
CC(C)CCN(Cc1ccco1)C(=O)Cn1ncc2c([nH]c3ccccc32)c1=O	i	.	.	i
CC1Cc2ccccc2N1C(=O)CSc1nc2c(c(=O)n(C)c(=O)n2C)n1Cc1ccc(F)cc1 (stereo unspecified)	1.8µM*	-6%	-4%	i
CC1CCN(C(C)C(=O)Nc2cc(S(=O)(=O)N3CCCCC3)ccc2Cl)CC1 (stereo unspecified)	15µM*	6%	0%	?
O=C(O)CSc1nnc(-c2cccnc2)n1Cc1ccccc1	i	3%	8%	i
COc1ccc(NCc2ccccc2[N+](=O)[O-])cc1OC	21µM*	1%	-5%	i
COc1ccc(C(=O)CSc2nnc(CNc3ccc(C)cc3C)n2Cc2ccco2)cc1	3.7µM*	-17%	-6%	?
COc1c(C)cc(C(O)c2ncc(-c3ccccc3C(F)(F)F)[nH]2)cc1C (stereo unspecified)	18µM*	-15%	-16%	i
O=C(CN1C(=O)CC(c2ccco2)Sc2ccccc21)Nc1cccc(C(F)(F)F)c1 (stereo unspecified)	21µM*	.	.	?
CCN(CC)CCCNC(=O)c1[nH]c2ccccc2c1Sc1ccc(Cl)cc1	i	16µM*	21µM*	i
CC(=O)Nc1cc(-c2cccc(F)c2)cn2c(-c3ccc(F)c(Cl)c3)cnc12	?	?	?	i
CC(=O)Nc1ccc(-c2ccnc3c2CC(C)(C(=O)NCc2ccc(F)c(F)c2)O3)cc1 (stereo unspecified)	i	15µM*	?	8.2µM*
O=C(/C=C/c1ccc2c(c1)OCO2)NCCS(=O)(=O)N1CCN(c2ccccc2)CC1	i	7.3µM*	?	?
Cc1nc(N)c(C#N)c(-c2ccc3c(c2)OCO3)c1C	i	9%	-1%	i
COc1cc(C(=O)N/N=C/c2sccc2C)cc(OC)c1OC	?	0.26µM*	0.52µM*	0.65µM*
O=C(Nc1ccc(Cl)cc1)c1nc[nH]c1C(=O)NCCCCNC(=O)c1[nH]cnc1C(=O)Nc1ccc(Cl)cc1	21µM*	9%	7%	?
O=C(NCc1cccc(Cl)c1)c1ccc2c(Cl)c3c(nc2c1)CCCC3	i	.	.	i
COc1cccc(N2CCN(C(=O)c3ccc(CS(=O)c4ccc(Cl)cc4)o3)CC2)c1 (stereo unspecified)	?	1.8µM*	?	8.2µM*
CCn1cc(CN2CCCC(C(=O)c3ccc(-c4ccccc4)c(F)c3)C2)cn1 (stereo unspecified)	i	21µM*	?	i
CCC(CC)C1C(C#N)=C(N)Oc2n[nH]c(-c3ccccc3)c21 (stereo unspecified)	i	-20%[9.24 µM]	?	i
